What all share (assay): universal protein binding microarray (PBM); transcription factors of Arabidopsis thaliana; high values mean tight binding
What all share (conditions): protein: recombinant; tags: GST; chain copies: 2; dsDNA, one strand shown

The target in experiment [1] is T1, GST-ANAC092(1-176) (Arabidopsis thaliana, UniProt Q9FKA0 1-176).
T1 sequence: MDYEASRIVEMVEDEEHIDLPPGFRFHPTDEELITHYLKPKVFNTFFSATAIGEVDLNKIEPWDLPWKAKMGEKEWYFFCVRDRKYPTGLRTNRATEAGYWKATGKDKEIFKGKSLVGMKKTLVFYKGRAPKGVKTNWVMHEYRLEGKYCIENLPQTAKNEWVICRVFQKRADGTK
In a few lines:
(§1)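 For zinc-finger proteins, zinc acetate was added while GST-tagged NAC-domain, full-length or DNA-binding-domain proteins were induced in cells. Purification used glutathione–Sepharose 4B, and quantification used A280 or anti-GST western blot. Custom all-10-mer Agilent 4 × 180K arrays, made double-stranded by primer extension, each received a protein at 200 to 500 nM final in duplicate. Scoring covered gapped and ungapped 8-mers, with binding given as the normalised enrichment score (E-score).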

The target of experiment [2] is GST-NTL6(1-168) (Arabidopsis thaliana, UniProt Q9SCK6 1-168). Put shortly: as §1
GST-NTL6(1-168), sequence (Q9SCK6 1-168): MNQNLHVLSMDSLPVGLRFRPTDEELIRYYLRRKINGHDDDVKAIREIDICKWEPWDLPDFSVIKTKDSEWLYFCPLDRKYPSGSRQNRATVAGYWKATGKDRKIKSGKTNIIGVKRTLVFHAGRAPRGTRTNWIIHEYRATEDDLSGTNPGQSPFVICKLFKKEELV
For experiment [3], the target named is T2, GST-ANAC019 NAC domain (Arabidopsis thaliana, UniProt Q9C932 14-162).
T2 sequence: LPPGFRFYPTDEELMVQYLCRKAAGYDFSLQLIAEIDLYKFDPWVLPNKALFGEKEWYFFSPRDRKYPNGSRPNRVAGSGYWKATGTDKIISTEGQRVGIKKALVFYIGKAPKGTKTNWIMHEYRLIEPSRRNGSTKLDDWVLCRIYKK
Put shortly: as §1

Experiment [4] addresses T3, GST-ANAC055(1-171) (Arabidopsis thaliana, UniProt Q9LDY8 1-171).
T3 sequence: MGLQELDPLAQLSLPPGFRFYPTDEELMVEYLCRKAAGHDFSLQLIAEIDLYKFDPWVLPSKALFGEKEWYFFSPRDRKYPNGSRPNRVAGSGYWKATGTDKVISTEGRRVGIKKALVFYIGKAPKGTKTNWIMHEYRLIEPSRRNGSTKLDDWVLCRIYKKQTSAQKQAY
In a few lines:
as §1

Experiment [5] has as its target T4, GST-ATAF1 NAC domain (Arabidopsis thaliana, UniProt Q39013 7-158).
T4 sequence: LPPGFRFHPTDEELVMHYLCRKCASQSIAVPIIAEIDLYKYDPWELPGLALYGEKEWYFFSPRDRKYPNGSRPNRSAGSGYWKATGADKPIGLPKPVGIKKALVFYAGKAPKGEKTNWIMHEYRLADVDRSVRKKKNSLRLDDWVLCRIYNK
Put shortly:
as §1

Experiment [6] has as its target T5, GST-ANAC092(1-285) full length (Arabidopsis thaliana, UniProt Q9FKA0 1-285).
T5 sequence: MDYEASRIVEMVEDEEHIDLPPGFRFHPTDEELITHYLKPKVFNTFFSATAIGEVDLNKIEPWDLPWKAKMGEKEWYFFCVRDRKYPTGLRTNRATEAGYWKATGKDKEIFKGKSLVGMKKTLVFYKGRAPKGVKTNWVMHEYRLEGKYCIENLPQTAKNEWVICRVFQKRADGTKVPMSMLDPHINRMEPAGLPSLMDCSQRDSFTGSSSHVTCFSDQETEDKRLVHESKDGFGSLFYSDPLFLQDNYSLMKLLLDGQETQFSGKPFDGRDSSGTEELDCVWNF
In a few lines:
as §1

In experiment [7] the target is T6, GST-NAP(1-166) (Arabidopsis thaliana, UniProt O49255 1-166).
T6 sequence: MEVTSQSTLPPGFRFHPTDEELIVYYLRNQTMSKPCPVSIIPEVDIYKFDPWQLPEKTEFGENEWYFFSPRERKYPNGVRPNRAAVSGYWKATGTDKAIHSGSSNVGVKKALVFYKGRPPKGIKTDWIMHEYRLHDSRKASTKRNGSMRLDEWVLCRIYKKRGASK
Put shortly: as §1

Experiment [8] has as its target T7, GST-NST2(1-184) (Arabidopsis thaliana, UniProt Q9M274 1-184).
T7 sequence: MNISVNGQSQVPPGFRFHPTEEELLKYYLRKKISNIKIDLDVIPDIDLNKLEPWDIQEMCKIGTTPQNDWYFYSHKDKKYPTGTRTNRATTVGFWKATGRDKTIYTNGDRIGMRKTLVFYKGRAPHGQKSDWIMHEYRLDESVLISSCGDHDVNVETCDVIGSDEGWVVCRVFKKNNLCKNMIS
In a few lines: as §1

The target in experiment [9] is T8, GST-NTL8 NAC domain (Arabidopsis thaliana, UniProt Q9XIN7 14-156).
T8 sequence: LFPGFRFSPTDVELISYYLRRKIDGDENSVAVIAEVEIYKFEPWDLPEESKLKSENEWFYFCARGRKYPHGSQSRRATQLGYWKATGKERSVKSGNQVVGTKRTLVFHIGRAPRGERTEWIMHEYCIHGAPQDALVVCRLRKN
Put shortly: as §1

The target in experiment [10] is T9, GST-SND1(1-203) (Arabidopsis thaliana, UniProt Q9LPI7 1-203).
T9 sequence: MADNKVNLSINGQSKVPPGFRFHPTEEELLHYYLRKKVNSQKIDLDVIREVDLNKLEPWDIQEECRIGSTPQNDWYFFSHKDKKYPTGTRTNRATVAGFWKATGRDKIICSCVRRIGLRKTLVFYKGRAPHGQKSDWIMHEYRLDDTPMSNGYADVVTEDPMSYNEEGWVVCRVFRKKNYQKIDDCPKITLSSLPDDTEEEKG
In a few lines:
as §1

Experiment [11] concerns the target T10, GST-VND3 NAC domain (Arabidopsis thaliana, UniProt Q9FH59 12-162).
T10 sequence: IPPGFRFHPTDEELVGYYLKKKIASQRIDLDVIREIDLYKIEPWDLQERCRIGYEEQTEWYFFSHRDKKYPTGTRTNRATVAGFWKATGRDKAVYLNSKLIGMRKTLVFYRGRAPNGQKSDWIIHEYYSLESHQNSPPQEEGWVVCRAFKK
In a few lines: as §1

Experiment [12] deals with T11, GST-VND7 NAC domain (Arabidopsis thaliana, UniProt Q9C8W9 9-158).
T11 sequence: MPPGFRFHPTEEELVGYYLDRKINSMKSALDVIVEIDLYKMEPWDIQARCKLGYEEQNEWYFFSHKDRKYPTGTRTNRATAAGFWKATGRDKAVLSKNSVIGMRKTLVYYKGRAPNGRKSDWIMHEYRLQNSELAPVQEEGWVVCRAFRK
In a few lines: as §1

For GTGAAGAA, the binding signal came to 0.238 E-score in [1]; 0.244 E-score in experiment [2]; 0.305 E-score in experiment [3]; 0.215 E-score in experiment [4]; 0.316 E-score in experiment [5]; 0.197 E-score in experiment [6]. In addition, the binding signal came to 0.164 E-score in [7]; 0.129 E-score in [8]; 0.403 E-score in experiment [9]; 0.182 E-score in [10]; 0.304 E-score in experiment [11]; 0.288 E-score in [12].

In the case of CTTACTTC, the binding signal in experiment [1] was determined as 0.272 E-score; in [2] it was 0.413 E-score; in [3], 0.227 E-score; in experiment [4] it was 0.191 E-score; in experiment [5] it was 0.209 E-score; in [6], 0.325 E-score. The binding signal stood at 0.267 E-score in experiment [8]; 0.4 E-score in experiment [9]; 0.387 E-score in [10]; 0.209 E-score in experiment [11]; 0.23 E-score in [12].

Turning to CTTAAGTA, the binding signal in experiment [1] came to 0.154 E-score; in experiment [2] it was 0.416 E-score; in experiment [3], 0.0907 E-score; in experiment [4] it was 0.178 E-score; in experiment [5] it was 0.207 E-score; in experiment [6], 0.198 E-score. Moreover, the binding signal in experiment [7] was 0.0567 E-score; in experiment [8] it was 0.207 E-score; in experiment [9] it was 0.264 E-score; in experiment [10] it was 0.267 E-score; in experiment [11], 0.218 E-score; in experiment [12], 0.182 E-score.

With CTTACGTA, the binding signal worked out at 0.423 E-score in experiment [1]; 0.161 E-score in experiment [2]; 0.457 E-score in experiment [3]; 0.421 E-score in [4]; 0.407 E-score in experiment [5]; 0.435 E-score in [6]. Moreover, the binding signal in experiment [7] worked out at 0.363 E-score; in experiment [8], 0.313 E-score; in [9], 0.219 E-score; in experiment [10], 0.405 E-score; in experiment [11], 0.43 E-score; in [12] it was 0.433 E-score.

In the case of ACTTAACC, the binding signal in experiment [1] is 0.197 E-score; in [2], 0.402 E-score; in experiment [3] it was 0.17 E-score; in experiment [4], 0.115 E-score; in [5] it was 0.132 E-score; in experiment [6], 0.186 E-score. Besides, the binding signal in experiment [8] is 0.164 E-score; in experiment [9], 0.243 E-score; in [10], 0.221 E-score; in [11], 0.203 E-score; in [12] it was 0.209 E-score.

Regarding GGAAGTAA, the binding signal in experiment [1] was 0.249 E-score; in experiment [2], 0.404 E-score; in [3], 0.151 E-score; in experiment [4], 0.104 E-score; in experiment [5] it was 0.123 E-score; in [6], 0.307 E-score. Also, the binding signal in experiment [8] is 0.248 E-score; in experiment [9], 0.203 E-score; in experiment [10], 0.259 E-score; in experiment [11], 0.133 E-score; in experiment [12], 0.0641 E-score.

Regarding ACGTTACT, the binding signal in [1] was 0.435 E-score; in [2], 0.0863 E-score; in experiment [3], 0.287 E-score; in experiment [4] it was 0.155 E-score; in experiment [5], 0.282 E-score; in experiment [6], 0.439 E-score. In addition, the binding signal came out at 0.249 E-score in [7]; 0.268 E-score in experiment [8]; 0.233 E-score in experiment [9]; 0.434 E-score in [10]; 0.259 E-score in [11]; 0.326 E-score in [12].

For AACGTAAT, the binding signal in [1] worked out at 0.293 E-score; in [2], 0.183 E-score; in experiment [3] it was 0.266 E-score; in experiment [4], 0.32 E-score; in experiment [5] it was 0.359 E-score; in experiment [6], 0.357 E-score. Moreover, the binding signal in experiment [7] came out at 0.286 E-score; in experiment [8], 0.309 E-score; in experiment [9] it was 0.114 E-score; in experiment [10] it was 0.449 E-score; in experiment [11], 0.359 E-score; in experiment [12], 0.274 E-score.

As to GTTAAGCA, the binding signal in [1] amounted to 0.131 E-score; in [2], 0.408 E-score; in experiment [3] it was 0.0907 E-score; in [4], 0.0654 E-score; in experiment [5] it was 0.119 E-score; in experiment [6], 0.153 E-score. Also, the binding signal in experiment [8] came out at 0.209 E-score; in experiment [10], 0.223 E-score; in [11], 0.143 E-score; in experiment [12], 0.0676 E-score.

Take ATGACGTA: the binding signal came out at 0.443 E-score in [1]; 0.0683 E-score in experiment [2]; 0.372 E-score in experiment [3]; 0.346 E-score in experiment [4]; 0.374 E-score in experiment [5]; 0.437 E-score in experiment [6]. Also, the binding signal came to 0.404 E-score in experiment [7]; 0.317 E-score in [8]; 0.098 E-score in experiment [9]; 0.446 E-score in experiment [10]; 0.437 E-score in experiment [11]; 0.386 E-score in experiment [12].

With GTACGCAA, the binding signal in experiment [1] worked out at 0.482 E-score; in experiment [2], 0.121 E-score; in experiment [3], 0.445 E-score; in [4], 0.411 E-score; in [5], 0.407 E-score; in experiment [6], 0.487 E-score. The binding signal in experiment [7] came to 0.456 E-score; in [8], 0.394 E-score; in experiment [9] it was 0.0545 E-score; in experiment [10], 0.47 E-score; in experiment [11], 0.413 E-score; in experiment [12], 0.437 E-score.

Take AGAAGCAA: the binding signal in [1] turned out to be 0.381 E-score; in [2], 0.361 E-score; in [3], 0.0522 E-score; in experiment [4], 0.119 E-score; in experiment [5], 0.0783 E-score; in [6], 0.42 E-score. For the same sequence, the binding signal in experiment [8] was 0.284 E-score; in experiment [9], 0.218 E-score; in experiment [10] it was 0.382 E-score; in experiment [11], 0.109 E-score; in experiment [12], 0.234 E-score.

As to CACACGCA, the binding signal is 0.453 E-score in experiment [1]; 0.0743 E-score in experiment [2]; 0.389 E-score in experiment [3]; 0.321 E-score in experiment [4]; 0.248 E-score in experiment [5]; 0.47 E-score in experiment [6]. Further, the binding signal in [7] is 0.375 E-score; in experiment [8] it was 0.229 E-score; in experiment [9], 0.141 E-score; in [10], 0.327 E-score; in experiment [11], 0.375 E-score; in experiment [12] it was 0.353 E-score.

Turning to GCGTATAA, the binding signal in [1] came to 0.375 E-score; in [2], 0.0699 E-score; in experiment [3] it was 0.0915 E-score; in experiment [4], 0.23 E-score; in experiment [5], 0.229 E-score; in experiment [6], 0.409 E-score. Moreover, the binding signal in [7] stood at 0.181 E-score; in [8], 0.285 E-score; in [9], 0.11 E-score; in [10] it was 0.399 E-score; in [11], 0.213 E-score; in experiment [12], 0.161 E-score.
